Source: PubChem
Most compounds without a hit are left out; they make up all but 19% or so of the library.
HT1080NT lethal: qHTS for induction of synthetic lethality in tumor cells producing 2HG: qHTS for the HT-1080-NT fibrosarcoma cell line; HT-1080-NT fibrosarcoma viability, CellTiter-Glo ATP luminescence, 48 h; 1.6% of 360,000 active; Potency, µM (highest dose often 46.1 µM), for inactives: at the highest dose activity, negative = less viability, actives largely listed as cytotoxic; AID 686970, 2013;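 further: NT is the 2HG producing partner of a matched IDH1 knockdown line; 0% = DMSO-treated cells and -100% = media-only wells without cells; nearly all actives have a fitted effect of over 55% in size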
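Viability of the 2HG-overproducing fibrosarcoma line after 48 hours of compound exposure at 37 degrees C was determined by luminescence with CellTiter-Glo, and concentration-effect curves were then fitted and categorized.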
DT40 TDP1 CPT: qHTS for Inhibitors of human tyrosyl-DNA phosphodiesterase 1 (TDP1): qHTS in cells in presence of CPT; Potency, µM (titrated, usually from 46.2 µM), for the others: at the top dose activity change, negative = growth inhibition, actives largely listed as inhibitors; 12% of 420,000 active; chicken DT40 Tdp1-/-;hTDP1 cells + 20 nM CPT, ATP luminescence, 48 h; further: nearly all actives have a fitted effect of over 55% in size
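Chicken DT40 Tdp1-/- cells stably complemented with human TDP1 were seeded at 400 cells/well in medium containing 20 nM camptothecin, exposed to pin-transferred compounds, and grown at 37 °C for at least 48 hr. Viability was read as ATP luminescence.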
HT1080 IDH1KD tx: qHTS for induction of synthetic lethality in tumor cells producing 2HG: qHTS for the HT-1080-IDH1KD cell line; HT-1080 IDH1 knockdown viability, ATP luminescence, 48 h; Potency, µM (top dose mostly 46.1 µM), for the others: at the top dose activity, negative = toxicity, usual class: cytotoxic; 2% of 360,000 active; AID 686971, 2013;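 further: 0% = DMSO wells and -100% = cell-free medium wells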
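Cytotoxicity counter-line: IDH1KD HT-1080, 48 h, CellTiter-Glo. Curves classed by r2, magnitude and activity.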
KB-3-1 tox: qHTS assay for MDR1-selective chemotherapeutics: Primary screen using the parental adenocarcinoma cell KB-3-1 | KB-3-1 viability, CellTiter-Glo ATP luminescence, 72 h | Potency, µM (series often up to 46.1 µM), actives largely listed as cytotoxic | 1.4% of 400,000 active | AID 1347075, 2019; further: nearly all actives have a fitted effect of over 60% in size
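Luminescent ATP read-out (CellTiter-Glo) measures survival of drug-naive KB-3-1 cells after 72 h compound exposure at 37 °C. Titration series was screened from lowest to highest concentration, with DMSO vehicle plates as background controls.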
DT40 TDP1 no CPT: qHTS for Inhibitors of human tyrosyl-DNA phosphodiesterase 1 (TDP1): qHTS in cells in absence of CPT; Potency, µM (titrated, usually from 46.2 µM), for inactives: top-dose activity change, negative = growth inhibition, hits mostly inhibitors; 15% of 420,000 active; DT40 Tdp1-/- hTDP1 cells, no CPT, ATP luminescence, 48 h; AID 686978, 2013; further: nearly all actives have a fitted effect of over 55% in size
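Growth kinetics read by CellTiter-Glo luminescence after ≥48 hr at 37 °C. Cells: DT40 Tdp1-/- stably carrying human TDP1, 400 per well, compound exposure in the absence of CPT (DMSO vehicle).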
KB-V1 cytotox: qHTS assay for MDR1-selective chemotherapeutics: Primary screen using the drug-selected MDR subline cells KB-V1. KB-V1 MDR cells viability, CellTiter-Glo, 72 h. Potency, µM (highest dose often 46.1 µM), usual class: cytotoxic. 3.4% of 400,000 active; further: nearly all actives have a fitted effect of over 60% in size
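KB-V1 cells (P-gp-expressing MDR subline of KB-3-1) in phenol-red-free DMEM with 10% FBS were exposed to library compounds over a concentration series for 72 h at 37 degrees C. Viability read by CellTiter-Glo luminescence; concentration-effect curves fitted after normalization.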
The depositor's hits bear a star; i = inactive; ? = inconclusive; nt = not tested or not shown; ! = not confirmed by another sample; [ ] = another dose, or the depositor's remark. The call rests on the fitted dose curve; in most records, active means well fitted curve in the direction sought with a large enough effect; inconclusive means small, poorly fitted or top-dose-only effect, or another doubt; inactive means no such curve, though single readings can be large; an effect the other way counts as inactive or inconclusive. Unless noted, on the % scale 0 is the no-effect control and ±100 the full control effect; potency means the concentration at half of the fitted maximal effect.

SMILES	HT1080NT lethal	DT40 TDP1 CPT	HT1080 IDH1KD tx	KB-3-1 tox	DT40 TDP1 no CPT	KB-V1 cytotox
Cc1ccc(S(=O)(=O)c2nc(-c3cccs3)oc2SCC(N)=O)cc1	-17.2%	-2.1%	-1.2%	i	-12.5%	i
CCOc1ccc2c(c1)c1nnc(SCC(=O)N3CCCCC3C)nc1n2C (stereo unspecified)	1.2%	23.1µM*	3.1%	i	23.1µM*	i
CC1=C(C(=O)Nc2ccccc2C)C(c2sccc2C)n2ncnc2N1 (stereo unspecified)	nt	0.7%	nt	i	-0.2%	?
Cc1c(C(=O)N(C)C2CCOC2)sc2ncnc(NCc3ccc4c(c3)OCO4)c12 (stereo unspecified)	nt	-10.4%[9.04 µM]	nt	nt	-26.9%	nt
O=C(Nc1cccnc1)C1Cc2c(-c3cccc(F)c3)ccnc2O1 (stereo unspecified)	7.5%	?	2.2%	i	?	i
CCN(CC)S(=O)(=O)c1ccc(Oc2ccc(S(=O)(=O)N(CC)CC)cc2)cc1	?	18.4µM*	-29.4%	?	5.8µM*	2.31µM*
CCOC(=O)C1=CC[C@H]2c3c(c4ccccc4n3C)C[C@H]1N2C	-0.3%	29.1µM*	-8.2%	i	?	i
CCCNC(=O)c1cc(C2CCCN(S(=O)(=O)c3cccc4cccnc34)C2)on1 (stereo unspecified)	0.4%	16.4µM*	12.2%	i	?	i
Cc1cccc(NC(=O)Cn2nnc(-c3nc(-c4ccncc4)no3)c2N)c1	nt	-22.3%	nt	nt	?	nt
CCOC(=O)C1=C(C)N(C)C(C)=C(C(=O)OCC)C1c1ccc(Cl)cc1	?	?	23.1µM*	i	?	?
CCCN(CCC)S(=O)(=O)c1ccc(NC(=O)c2cc(C(=O)OC)cc([N+](=O)[O-])c2)cc1	-6.7%	23.1µM*	-3.9%	i	25.9µM*	10.3µM*
COCCOC(=O)c1c(C)oc2ccc(NS(=O)(=O)c3ccccc3)cc12	10.0%	-3.1%	3.5%	i	-22.9%	i
Cc1cc(F)ccc1S(=O)(=O)N1CCCOC1CNC(=O)C(=O)NCc1cccnc1 (stereo unspecified)	-1.0%	-3.3%	-5.9%	i	0.7%	i
O=C(c1cnccn1)N1CCc2c([nH]c3ccccc23)C1c1cccc(Cl)c1 (stereo unspecified)	-13.9%	-25.4%	-24.0%	?	-10.9%	23.1µM*
CCOC(=O)N1CCC(NS(=O)(=O)c2ccc3c(c2)OCC(=O)N3)CC1	1.3%	?	-1.5%	i	-25.5%	i
CCc1ccc2c(c1)c(=O)c(S(=O)(=O)c1ccccc1)cn2CC(=O)Nc1cc(C)ccc1C	nt	16.3%	nt	i	-0.3%	?
Cc1ccccc1-c1nc(CN2CCC(C(=O)NCc3ccc(F)cc3)CC2)c(C)o1	nt	16.4µM*	nt	i	20.6µM*	i
COC(=O)C1C(=O)CC(C)(O)C(C(=O)OC)C1/C=C/c1ccccc1 (stereo unspecified)	9.7%	9.9%	13.8%	i	-22.6%	i
Cc1nnc(C)c2c(C)n(-c3ccccc3)c(C)c12	-0.2%	23.1µM*	-9.0%	i	23.1µM*	i
Cc1ccc(C)c(NC(=O)C(NS(=O)(=O)c2ccc3c(c2)CCC(=O)N3)c2ccccc2)c1 (stereo unspecified)	nt	?	nt	i	-16.1%	i
CCOC(=O)N1CCN(C(=S)NC(=O)c2ccc(F)c(F)c2)CC1	0.1%	?	2.1%	i	14.6µM*	i
CCOc1ccc(-c2ccc(SC)nn2)cc1	16.4µM*	-30.0%	23.1µM*	?	8.2µM*	11.6µM*
COc1ccc(CCCNC(=O)C2(C)Cc3c(-c4ccc(NC(C)=O)cc4)ccnc3O2)cc1 (stereo unspecified)	-10.1%	23.1µM*	-25.7%	?	25.9µM*	i
Cc1ccc(S(=O)(=O)c2nnn3c2nc(NCc2ccc4c(c2)OCO4)c2sccc23)cc1C	nt	?	nt	i	23.1µM*	i
COc1ccc(-c2oc3c(CC=C(C)C)c(O[C@H]4OC(CO)C(O)C(O)C4O)cc(O)c3c(=O)c2O[C@@H]2OC(C)C(O)C(O)C2O)cc1 (stereo partly specified)	nt	1.4%	nt	nt	-11.0%	nt
SMILES	HT1080NT lethal	DT40 TDP1 CPT	HT1080 IDH1KD tx	KB-3-1 tox	DT40 TDP1 no CPT	KB-V1 cytotox
Cc1cc2c(cc1C)N[C@]1(C[C@H]3CCC(=O)N4CC[C@@H](C1)[C@@H]34)C(=Nc1ccccc1C)N2	nt	-80.7%	nt	i	?	i
CN(C)Cc1ccccc1-c1cncnc1NCc1ccccc1	nt	1.4%	nt	nt	-24.5%	nt
COC(=O)c1ccc(/C=N/N2CCN(Cc3ccc(C)cc3C)CC2)cc1	4.8%	?	1.9%	i	?	18.4µM*
Cc1ccccc1CSc1nc(-c2cccc(F)c2)nc2c1Cc1c(CO)cnc(C)c1O2	nt	-8.4%	nt	i	-10.0%	?
CCOC(=O)c1cccc(NC(=O)CC2C(=O)N(c3ccc(C)cc3)C(=O)N2Cc2cccc(OC)c2)c1 (stereo unspecified)	nt	18.4µM*	nt	nt	?	nt
Cc1ccc(C)c(S(=O)(=O)c2nnn3c2nc(NCc2ccc4c(c2)OCO4)c2sccc23)c1	nt	18.4µM*	nt	i	?	i
Cc1ccc2nc(C)cc(Nc3ccc([N+](=O)[O-])cc3)c2c1	-13.0%	1.03µM*	?	?	0.92µM*	i
CCOc1ccc(NC(=O)c2cc3c(s2)-c2ccccc2OC3)cc1	nt	?	nt	i	?	i
COC(=O)C[C@H]1C=C[C@H](NS(=O)(=O)c2cn(C)cn2)[C@@H](CO)O1	8.6%	-6.1%	19.3%	i	-1.7%	i
COCCn1c(C)cc(C(=O)CSc2nc3ccccc3c(=O)n2Cc2ccco2)c1C	-1.6%	6.51µM*	-1.7%	?	?	0.651µM*
CN(C)S(=O)(=O)c1ccc2c(c1)c(=O)c(C(=O)N1CCN(c3cccc(Cl)c3)CC1)cn2C	nt	-20.2%	nt	i	?	i
COc1ccc(NC(=O)c2ccc(COc3ccccc3OC)o2)cc1OC	-0.8%	14.6µM*	-8.2%	i	23.1µM*	i
